In PubChem BioAssay (Tox21) one finds Potency and outcome data, which are given here for 15 molecules.

“And” between values parts separate entries of the source, which are not always exact repeats. Identical values can stand only once. Where a structure was tested more than once in an assay, its records may differ in their call. The source made the active and inactive calls. Unless noted, calls follow the shape of the dose curve; as a rule, active = well fitted curve in the direction sought with a large enough effect in the repeat runs; inconclusive = weak or mixed curves; inactive = no such curve, though single readings can be large; an effect the other way counts as inactive or inconclusive.

Assay [1] is described as follows: qHTS assay to identify small molecule antagonists of the glucocorticoid receptor (GR) signaling pathway - cell viability counter screen (AID 720693). Also: nearly all actives have a fitted effect of over 55% in size. Also: potency is read from the fitted curve at half-maximal effect.
Assay [2] in a line: qHTS assay for identifying genotoxic compounds that show differential cytotoxicity against isogenic chicken DT40 cell lines with known DNA damage response pathways - wild type cell line (AID 743012). Also: nearly all actives have a fitted effect of over 60% in size. Also: potency is read from the fitted curve at half-maximal effect. The essentials: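 Wild-type DT40 cells (300/well) exposed to compounds for 40 hours at 37 C/5% CO2. Viability read by CellTiter-Glo luminescence after 30 min at room temperature.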
A general note: Quantitative high-throughput screening tests each substance at several concentrations.

The nature of assay [3]: qHTS assay for identifying genotoxic compounds that show differential cytotoxicity against isogenic chicken DT40 cell lines with known DNA damage response pathways - Rev3 mutant cell line (AID 743014). Also: nearly all actives have a fitted effect of over 55% in size. Also: potency is read from the fitted curve at half-maximal effect.
Assay [4] is described as follows: qHTS assay for identifying genotoxic compounds that show differential cytotoxicity against isogenic chicken DT40 cell lines with known DNA damage response pathways - Rad54/Ku70 mutant cell line (AID 743015). Also: nearly all actives have a fitted effect of over 60% in size. Also: potency is read from the fitted curve at half-maximal effect.
Assay [5] in a line: qHTS assay to identify small molecule antagonists of the androgen receptor (AR) signaling pathway using the MDA cell line - cell viability counter screen (AID 743041; also: nearly all actives have a fitted effect of over 45% in size; also: potency is read from the fitted curve at half-maximal effect). The essentials: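 Same-well cytotoxicity was assessed by CellTiter-Fluor in MDA-kb2 AR-luc cells after 16 h of compound treatment under R1881 agonism.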
The nature of assay [6]: qHTS assay to identify small molecule antagonists of the thyroid receptor (TR) signaling pathway - cell viability counter screen (AID 743064). Also: nearly all actives have a fitted effect of over 50% in size. Also: potency is read from the fitted curve at half-maximal effect. The method, boiled down: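 CellTiter-Fluor readout, 30 min at 37 °C/5% CO2, following 23.5 h incubation of GH3.TRE-Luc cells with test compound and 1 nM T3 (final).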
For assay [7], the system named is thyroid hormone receptor (rat, GH3 cells). In words: qHTS assay to identify small molecule agonists of the thyroid receptor (TR) signaling pathway (AID 743066; calls by dose curve).
A short description of assay [8]: qHTS assay to identify small molecule antagonists of the estrogen receptor alpha (ER-alpha) signaling pathway - cell viability counter screen (AID 743074; calls by dose curve;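 also: HEK293 cells carrying ER-alpha-UAS-bla reporter stimulated with 17beta-estradiol; nearly all actives have a fitted effect of over 45% in size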; also: potency is read from the fitted curve at half-maximal effect).
Assay [9] can be described thus: qHTS assay to identify small molecule antagonists of the estrogen receptor alpha (ER-alpha) signaling pathway using the BG1 cell line (AID 743080; calls by dose curve;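 also: BG1 cells stimulated with 17beta-estradiol alongside compound; nearly all actives have a fitted effect of over 25% in size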; also: potency is read from the fitted curve at half-maximal effect). The essentials:
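BG1-Luc-4E2 cells (endogenous full-length ER-alpha, stable 4×ERE-luciferase) were starved 5 days in phenol-red-free medium with 10% charcoal-stripped FBS, plated 24 h, then given compound plus 17beta-estradiol for 21.5 h at 37 C; ONE-Glo luminescence read after 30 min.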

Assay [10] can be described thus: qHTS assay to identify small molecule antagonists of the estrogen receptor alpha (ER-alpha) signaling pathway using the BG1 cell line - cell viability counter screen (AID 743081).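 Also: compound given together with 17beta-estradiol as the ER stimulus; series mostly up to about 70 µM; nearly all actives have a fitted effect of over 45% in size.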
In assay [11] the target is Aromatase (Homo sapiens) (UniProt P11511). In words: qHTS assay to identify aromatase inhibitors (AID 743083). Also: nearly all actives have a fitted effect of over 55% in size. Also: potency is read from the fitted curve at half-maximal effect.
For assay [12], the target named is Androgen receptor (Homo sapiens) (UniProt P10275). As to the kind of experiment: qHTS assay to identify small molecule antagonists of the androgen receptor (AR) signaling pathway (AID 743035; active = well fitted inhibition curve with a large enough effect in the signal ratio in the repeat runs, not every such curve was filed as active; inconclusive = weak or mixed curves, or effect the other way; inactive = no such curve, though single readings can be large or run the other way; the % refers to the signal ratio; also: potency is read from the fitted curve at half-maximal effect). The method, boiled down: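 HEK293 cells stably carrying UAS-beta-lactamase reporter, 2,000/well, given compounds plus R1881 agonist and incubated 16 h at 37C. LiveBLAzer B/G FRET substrate then added for 2 h at room temperature before fluorescence reading.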

Assay [13] shares this target. In words: qHTS assay to identify small molecule antagonists of the androgen receptor (AR) signaling pathway using the MDA cell line (AID 743042; also: nearly all actives have a fitted effect of over 55% in size; also: potency is read from the fitted curve at half-maximal effect). The method, boiled down:
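MDA-kb2 breast carcinoma cells carrying MMTV-luciferase (AR/GR responsive) were co-treated with compounds and the agonist R1881 for 16 h at 37C. Inhibition read as ONE-Glo luminescence; CellTiter-Fluor fluorescence measured in parallel for cytotoxicity.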

Assay [14] can be described thus: qHTS assay to identify small molecule antagonists of the thyroid receptor (TR) signaling pathway (AID 743065). Also: nearly all actives have a fitted effect of over 55% in size. Also: potency is read from the fitted curve at half-maximal effect. The essentials: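 GH3.TRE-Luc rat pituitary cells (two TREs driving luciferase) were dosed with compound, then stimulated with 1 nM T3 (final) for 23.5 h at 37 C. ONE-Glo luminescence was the read-out, with CellTiter-Fluor fluorescence as the cytotoxicity counter-screen.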

In assay [15] the target is Estrogen receptor (Homo sapiens) (UniProt P03372). In words: qHTS assay to identify small molecule agonists of the estrogen receptor alpha (ER-alpha) signaling pathway (AID 743075; calls by dose curve;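 also: HEK293 GripTite cells with ER-alpha and UAS-driven beta-lactamase reporter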; also: potency is read from the fitted curve at half-maximal effect).
For assay [16] the target is unchanged. In words: qHTS assay to identify small molecule antagonists of the estrogen receptor alpha (ER-alpha) signaling pathway (AID 743069; active = well fitted curve in the direction sought with a large enough effect in the signal ratio in the repeat runs, not every such curve was filed as active; inconclusive = weak or mixed curves, or effect the other way; inactive = no such curve, though single readings can be large or run the other way; the % refers to the signal ratio; also: potency is read from the fitted curve at half-maximal effect). The method, boiled down:
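Reporter cells (ER-alpha-bla, HEK293 background) are conditioned overnight in stripped-serum medium (2% charcoal-stripped FBS). Compound and 17beta-estradiol exposure runs 18 hr at 37C, 5% CO2.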

For assay [17] the target is unchanged. As to the kind of experiment: qHTS assay to identify small molecule agonists of the estrogen receptor alpha (ER-alpha) signaling pathway using the BG1 cell line (AID 743079). Also: nearly all actives have a fitted effect of over 20% in size.
Assay [18] has as its target Androgen receptor (Homo sapiens) (UniProt P10275). In words: qHTS assay to identify small molecule agonists of the androgen receptor (AR) signaling pathway (AID 743036; active = well fitted activation curve with a large enough effect in the signal ratio in the repeat runs, with a control signal flat, not every such curve was filed as active; inconclusive = weak or mixed curves, or effect the other way; inactive = no such curve, though single readings can be large or run the other way; the % refers to the signal ratio). The essentials: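 Following a 4 h settling period, AR-UAS-bla HEK293 cells were dosed with compounds for 16 h at 37C. A 2 h room-temperature incubation with LiveBLAzer B/G FRET substrate preceded the fluorescence measurement.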

Assay [19] in a line: qHTS assay to identify small molecule antagonists of the androgen receptor (AR) signaling pathway - cell viability counter screen (AID 743033; also: nearly all actives have a fitted effect of over 45% in size).

Estrogen receptor (Homo sapiens), sequence (P03372 whole entry, looked up): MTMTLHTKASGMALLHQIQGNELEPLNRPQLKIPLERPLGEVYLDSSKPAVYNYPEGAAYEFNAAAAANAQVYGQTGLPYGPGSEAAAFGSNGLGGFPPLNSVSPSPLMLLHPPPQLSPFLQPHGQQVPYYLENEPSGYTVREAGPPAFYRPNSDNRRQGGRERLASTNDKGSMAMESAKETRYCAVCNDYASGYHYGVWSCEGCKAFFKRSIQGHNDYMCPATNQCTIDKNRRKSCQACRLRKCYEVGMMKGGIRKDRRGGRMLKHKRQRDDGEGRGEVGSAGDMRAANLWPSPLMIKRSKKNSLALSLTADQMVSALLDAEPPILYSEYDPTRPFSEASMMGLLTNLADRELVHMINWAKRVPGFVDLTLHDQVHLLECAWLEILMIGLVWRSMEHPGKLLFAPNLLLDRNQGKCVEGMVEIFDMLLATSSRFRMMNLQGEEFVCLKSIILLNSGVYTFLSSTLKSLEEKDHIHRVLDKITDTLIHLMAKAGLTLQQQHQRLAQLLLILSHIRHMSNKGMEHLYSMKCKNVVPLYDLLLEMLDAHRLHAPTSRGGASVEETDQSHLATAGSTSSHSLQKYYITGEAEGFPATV
Androgen receptor (Homo sapiens), sequence (P10275 whole entry, looked up): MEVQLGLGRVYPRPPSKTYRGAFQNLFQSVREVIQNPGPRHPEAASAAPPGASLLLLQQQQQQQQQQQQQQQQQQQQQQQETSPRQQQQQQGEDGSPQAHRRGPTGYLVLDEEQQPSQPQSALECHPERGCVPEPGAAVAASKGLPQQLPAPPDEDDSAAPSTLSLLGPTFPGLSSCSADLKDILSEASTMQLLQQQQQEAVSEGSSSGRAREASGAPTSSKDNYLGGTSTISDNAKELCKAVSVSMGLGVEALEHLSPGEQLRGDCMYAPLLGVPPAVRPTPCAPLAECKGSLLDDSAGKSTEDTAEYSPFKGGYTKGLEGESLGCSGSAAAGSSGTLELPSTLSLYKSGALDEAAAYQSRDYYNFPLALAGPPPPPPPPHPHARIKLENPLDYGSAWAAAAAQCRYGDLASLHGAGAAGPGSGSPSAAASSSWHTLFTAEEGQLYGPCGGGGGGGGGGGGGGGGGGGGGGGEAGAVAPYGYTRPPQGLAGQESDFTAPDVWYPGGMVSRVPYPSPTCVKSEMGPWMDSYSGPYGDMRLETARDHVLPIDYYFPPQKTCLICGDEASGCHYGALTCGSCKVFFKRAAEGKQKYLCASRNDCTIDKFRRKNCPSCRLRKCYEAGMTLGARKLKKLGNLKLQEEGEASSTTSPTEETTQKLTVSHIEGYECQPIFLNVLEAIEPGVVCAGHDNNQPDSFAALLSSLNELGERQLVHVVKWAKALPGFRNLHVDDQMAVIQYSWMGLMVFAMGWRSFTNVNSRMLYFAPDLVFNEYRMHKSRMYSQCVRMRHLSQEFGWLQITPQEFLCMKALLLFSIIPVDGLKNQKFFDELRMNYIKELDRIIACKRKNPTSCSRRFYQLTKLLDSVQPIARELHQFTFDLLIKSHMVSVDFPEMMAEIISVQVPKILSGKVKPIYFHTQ
Aromatase (Homo sapiens), sequence (P11511 whole entry, looked up): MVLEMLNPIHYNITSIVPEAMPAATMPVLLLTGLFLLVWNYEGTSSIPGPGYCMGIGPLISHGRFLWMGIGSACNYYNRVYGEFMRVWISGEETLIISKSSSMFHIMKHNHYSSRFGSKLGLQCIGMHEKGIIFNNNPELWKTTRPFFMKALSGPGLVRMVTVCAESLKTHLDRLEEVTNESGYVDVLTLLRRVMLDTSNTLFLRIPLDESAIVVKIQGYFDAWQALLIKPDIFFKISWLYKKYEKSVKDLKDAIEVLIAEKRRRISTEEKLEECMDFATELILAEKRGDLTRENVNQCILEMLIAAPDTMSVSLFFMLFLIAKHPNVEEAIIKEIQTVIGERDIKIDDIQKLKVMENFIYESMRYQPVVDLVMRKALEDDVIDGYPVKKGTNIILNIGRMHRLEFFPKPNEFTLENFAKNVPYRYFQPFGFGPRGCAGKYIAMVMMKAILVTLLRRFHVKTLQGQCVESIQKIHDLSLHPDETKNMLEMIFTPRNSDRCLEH

`CCN`: the Potency result in [1], in assay [2], in assay [3], in assay [4], in assay [5] and in assay [6] was “inactive” throughout. Also, the Potency entry in assay [8], in [9], in assay [10] and in assay [11] was “inactive” throughout. The molecule was called inactive in [7].

Take `CC(=O)[O-].[Tl+]`: the Potency entry in assay [1] and in [10] was “inactive” throughout. Further, the Potency in [2] was 2.75 µM (active); in assay [3] it was 1.73 µM (active); in assay [4], 1.73 µM (active); in assay [11], 61.5 µM (active). In assay [7], the molecule was classed as inactive.

On to `C[C@H]1O[C@@H](O[C@H]2[C@@H](O)C[C@H](O[C@H]3[C@@H](O)C[C@H](O[C@H]4CC[C@@]5(C)[C@H](CC[C@@H]6[C@@H]5CC[C@]5(C)[C@@H](C7=CC(=O)OC7)CC[C@]65O)C4)O[C@@H]3C)O[C@@H]2C)C[C@H](O)[C@@H]1O`, for which the Potency in assay [1] was 477 nM (active) and 98.3 nM (active); in [2], 422 nM (active) and 388 nM (active); in assay [3] it was 473 nM (active) and 218 nM (active); in [4], 473 nM (active) and 308 nM (active); in assay [12], 425 nM (active) and 124 nM (active); in assay [8], 33.8 nM (active) and 19.6 nM (active). In addition, the Potency in assay [9] was 0.548 µM (active). For the same molecule, the Potency result in [5], in assay [13], in [6], in assay [14], in [15] and in assay [10] was “inactive” each time. In assay [11], the Potency entry is “inactive”. Also, the outcome in assay [7] was inactive.

As to `Cc1cc(C)c(C2=C(OC(=O)CC(C)(C)C)C3(CCCC3)OC2=O)c(C)c1`, the Potency result in assay [1], in [2], in assay [3], in [4], in [5] and in assay [6] was “inactive” in each case. The Potency result in [14], in assay [16], in assay [8], in assay [15], in assay [17] and in assay [9] was “inactive” in each case. Moreover, the Potency result in [10] and in assay [11] was “inactive” each time. Further, the call in assay [7] was inactive.

As to `O=[N+]([O-])c1cc([N+](=O)[O-])c2ccccc2c1`, the Potency entry in [1], in assay [5] and in [14] was “inactive” in each case. The results for the Potency in assay [2], in assay [3] and in assay [4] were 6.11 µM (active), 13.7 µM (active) and 7.52 µM (active), respectively. For the same molecule, the call in [7] was inactive.

In the case of `S=C(SSC(=S)N1CCCCC1)N1CCCCC1`, the Potency result in [1] and in [8] was “inactive” in each case. Moreover, the Potency in [2] is 0.531 µM (active); in [3], 0.531 µM (active); in assay [4] it was 0.596 µM (active); in assay [5], 1.06 µM (active); in assay [6] it was 0.211 µM (active); in assay [14], 0.237 µM (active). The Potency in assay [11] is 1.06 µM (active).

In the case of `C[C@H]1CC[C@@H]2[C@@H](C)[C@H]3[C@H](C[C@H]4[C@@H]5CC=C6CC(O[C@@H]7O[C@H](CO)[C@H](O)[C@H](O[C@@H]8O[C@H](CO)[C@@H](O)[C@H](O)[C@H]8O)[C@H]7O[C@H]7O[C@@H](C)[C@H](O)[C@@H](O)[C@H]7O)CC[C@]6(C)[C@H]5CC[C@]34C)N2C1` (some centres undefined), the Potency result in assay [1], in [3], in [16], in assay [17] and in assay [10] was “inactive” in each case. Also, the Potency in assay [2] is 26.6 µM (active) and inactive; in assay [4], 26.6 µM (active) and inactive; in assay [6], 18.8 µM (active) and inactive; in assay [8], 16.9 µM (active) and inactive; in [9], 17.8 µM (active); in assay [11] it was 25.1 µM (active). The molecule was classed as inactive in assay [7].

For the molecule `CCOCn1c(-c2ccc(Cl)cc2)c(C#N)c(Br)c1C(F)(F)F`, the Potency in assay [1] was 3.47 µM (active); in assay [2], 1.93 µM (active); in assay [3], 2.17 µM (active); in assay [4], 1.54 µM (active); in assay [5], 3.86 µM (active); in assay [6], 6.11 µM (active). Further, the Potency in assay [14] is 1.37 µM (active); in assay [11] it was 9.69 µM (active).

For the molecule `ClC1=C(Cl)C2(Cl)C3C(Cl)C(Cl)CC3C1(Cl)C2(Cl)Cl` (centres undefined), the Potency entry in assay [1], in assay [18], in assay [5], in assay [13] and in [10] was “inactive” in each case. For the same molecule, the Potency entry is “inactive and 21.7 µM (active)” in assay [2]; 30.6 µM (active) in [3]; 24.3 µM (active) in assay [4]; 48.8 µM (active) and 43.6 µM (active) in [12]; 21.6 µM (active) and 24.3 µM (active) in assay [6]; 24.3 µM (active) in [14]. In addition, the Potency in [15] is 54.8 µM [inconclusive] (active); in assay [11] it was 68.4 µM (active). For the same molecule, the molecule was called inactive in assay [7].

With `Clc1ccc(CSC(Cn2ccnc2)c2ccc(Cl)cc2Cl)cc1` (centres undefined), the Potency entry in assay [1], in [8], in assay [9] and in assay [10] was “inactive” each time. The Potency in assay [2] is 10.1 µM (active); in assay [3] it was 11.4 µM (active); in assay [4], 12.7 µM (active); in assay [11] it was 2.85 µM (active). The result in assay [7] was inactive.

As for `CCOC(=O)C1(c2ccccc2)CCN(CCC(C#N)(c2ccccc2)c2ccccc2)CC1`, the Potency result in assay [1], in assay [9], in assay [10] and in assay [11] was “inactive” each time. In addition, the Potency in assay [2] was 2.98 µM (active) and 5.31 µM (active); in assay [3], 3.76 µM (active) and 10.6 µM (active); in [4], 5.31 µM (active) and 9.44 µM (active); in [12], 10.7 µM (active) and 13.4 µM (active); in assay [13], 26.6 µM (active) and 53.1 µM (active); in [14], 9.44 µM (active) and 15 µM (active). In addition, the results for the Potency in assay [16] and in assay [15] were 6.01 µM [inconclusive] (active) and 53.5 µM [inconclusive] (active), respectively. For the same molecule, the result in assay [7] was inactive.

Consider `Cn1cc(C2=C(c3cn(C4CCN(Cc5ccccn5)CC4)c4ccccc34)C(=O)NC2=O)c2ccccc21`, for which the Potency result in assay [1], in [2], in assay [3], in assay [4], in [5] and in assay [6] was “inactive” in each case. In addition, the Potency result in [14] and in assay [8] was “inactive” each time. In assay [7], the outcome was inactive.

Regarding `CC1(C)[C@H](C(=O)O[C@H](C#N)c2cccc(Oc3ccccc3)c2)[C@@H]1/C=C(\Cl)C(F)(F)F`, the Potency entry in assay [1], in assay [5], in assay [6], in assay [8], in assay [10] and in [11] was “inactive” each time. Further, the Potency was 50.5 µM (active) in assay [2], 50.5 µM (active) in [3] and 40.1 µM (active) in assay [4]. Besides, in [7], the molecule was called inactive.

On to `CCCOCC(=Nc1ccc(Cl)cc1C(F)(F)F)n1ccnc1`, for which the Potency in assay [1] was 15.5 µM (active); in assay [2], 4.32 µM (active); in assay [3] it was 4.32 µM (active); in assay [4], 4.32 µM (active); in assay [5], 61.1 µM (active); in [6], 7.69 µM (active). Besides, the Potency is 7.69 µM (active) in [14] and 0.0153 µM (active) in [11].

Regarding `c1ccc2c(c1)OCC(C1=NCCN1)O2` (centres undefined), the Potency entry in assay [1], in assay [19], in assay [8], in assay [15], in assay [9] and in assay [10] was “inactive” throughout. Further, the Potency in assay [2] is 5.31 µM (active); in [3], 7.5 µM (active); in assay [4], 8.41 µM (active); in assay [6] it was 7.5 µM (active); in assay [14], 7.5 µM (active); in assay [11] it was 26.6 µM (active).
